Bioassay records deposited in PubChem by Broad Institute.
Compounds with a hit are over-represented: about 0.65% of the library has one in this group of screens.
TcdB GH inh: inhibitors of Clostridioides difficile toxin B glycohydrolase; TcdB glycohydrolase enzymatic assay, plate reader; inhibition, % at 9.99 µM; actives 0.24% (n = 350,000); in the data active = inhibition above about 10%
Mtb UGM inh: Mtb UDP-galactopyranose mutase inhibition; purified UGM, fluorescence polarization probe displacement; inhibition, % at 10 µM; actives 0.06% (n = 320,000); in the data active = inhibition above about 10%, passing the limit was not always enough
Target sequence (P9WIQ1 whole entry, looked up): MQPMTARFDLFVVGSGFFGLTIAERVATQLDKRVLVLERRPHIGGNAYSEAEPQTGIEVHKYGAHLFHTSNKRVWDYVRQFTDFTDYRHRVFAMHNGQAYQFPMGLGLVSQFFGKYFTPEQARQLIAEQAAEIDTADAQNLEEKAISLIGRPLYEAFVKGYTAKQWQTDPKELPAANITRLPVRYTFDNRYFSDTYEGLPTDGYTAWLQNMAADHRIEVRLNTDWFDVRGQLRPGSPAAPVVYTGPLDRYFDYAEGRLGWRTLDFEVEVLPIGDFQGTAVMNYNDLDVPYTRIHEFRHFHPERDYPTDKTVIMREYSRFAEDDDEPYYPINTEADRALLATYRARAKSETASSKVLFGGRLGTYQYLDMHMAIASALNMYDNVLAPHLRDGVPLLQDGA
Yp Topo-I inh: inhibitors of Yersinia pestis topoisomerase I; activity, % at 10 µM; actives 0.064% (n = 360,000); Y. pestis Topo-I cleavage product accumulation, plate reader; AID 504884; in the data active = activity above about 50%, passing the limit was not always enough
Vc quorum ag-1: inducers of Vibrio cholerae quorum light production without autoinducers. V. cholerae BH1578 lux reporter, luminescence, 6 h. activation, % at 18.7 µM. actives 0.16% (n = 350,000). AID 588436; in the data active = activation mostly above about 9.7%, no sharp cut-off
PrP 5UTR inh: suppresses PrP 5' UTR mRNA reporter expression | actives 0.35% (n = 340,000) | inhibition, % (test concentration not listed) | cell-based PrP 5' UTR mRNA reporter, plate reader; in the data active = inhibition above about 52%; also: 0 = median of the neutral control wells
Vc quorum ag-2: quorum light induction in BH1578 reporter strain | shares compounds with Vc quorum ag-1 | V. cholerae BH1578 lux reporter, luminescence, 6 h | activation, % at 50 µM | 620 tested, under 10 active; call rule not given here
Active calls of the source: *; i = inactive; · = no result shown; + = active, no number.

SMILES	TcdB GH inh	Mtb UGM inh	Yp Topo-I inh	Vc quorum ag-1	PrP 5UTR inh	Vc quorum ag-2
Cc1c(C(=O)OCC2CCCO2)[nH]c2c1C(=O)CC(c1ccco1)C2 (stereo not given)	·	2	4	-1	-32	·
CC(C)NC(=O)[C@@]1(C)c2ccccc2C(=O)N(Cc2ccc(OC(F)(F)F)cc2)[C@H]1c1ccc(CO)cc1	-1	·	·	·	·	·
COC(=O)c1ccccc1-c1ccc(/C=N/NC(=O)c2cc3ccccc3o2)o1	·	0	3	-1	-17	·
CO[C@H]1CN(C)C(=O)c2cc(C#N)ccc2OC[C@H]2O[C@@H](CC[C@H]2OC)CCN(C)C(=O)[C@H]1C	-1	·	·	·	·	·
C[C@@H]1CCCCO[C@H](CN(C)C(=O)Nc2ccc(F)cc2)[C@H](C)CN([C@@H](C)CO)C(=O)c2cc(NS(=O)(=O)c3ccc(Cl)cc3)ccc2O1	0	·	·	·	·	·
CCN1[C@@H]2Cn3c(ccc(-c4cccc(F)c4)c3=O)[C@H]1[C@@H](C(=O)NCC1CC1)[C@@H]2CO	1	·	·	·	·	·
C[C@@H]1CCCCO[C@H](CN(C)C(=O)Nc2ccc(F)cc2)[C@@H](C)CN([C@@H](C)CO)C(=O)c2cc(NS(=O)(=O)c3ccc(Cl)cc3)ccc2O1	0	·	·	·	·	·
C[C@@H]1CCCCO[C@@H](CN(C)CC2CCCCC2)[C@H](C)CN([C@@H](C)CO)C(=O)c2cc(NC(=O)Nc3ccc4c(c3)OCO4)ccc2O1	-1	·	·	·	·	·
O=[N+]([O-])c1ccc(NCCN2CCOCC2)c([N+](=O)[O-])c1	1	-2	-15	33*	-35	1
O=C(NCc1ccco1)C1CCCN1S(=O)(=O)c1ccc2ccccc2c1 (stereo not given)	2	2	3	14	-19	0
COc1cccc(OCC(=O)NC2CCCCC2)c1	0	0	-1	37*	-20	39
CCOCCCN1CC(C(=O)NCCc2ccc(C)cc2)CC1=O (stereo not given)	·	3	-1	17*	-5	0
Cc1cc(NC2CCCCC2)nc(-c2ccccc2O)n1	·	-1	-5	17*	-25	5
O=C(Cc1ccccn1)N1CC2(C1)[C@@H](c1ccccc1)[C@@H](CO)N2C(=O)c1ccccc1	1	·	·	·	·	·
CCCc1cc(Nc2ccccc2OCC)n2ncnc2n1	·	-1	8	3	-6	1
O=C(c1ccc2c(c1)OCO2)N(Cc1ccco1)C1(C(=O)NC2CCCCC2)CCCCC1	·	1	5	17*	-26	0
O=C(C[C@H]1CC[C@@H]2[C@H](COC[C@@H](O)CN2C(=O)Nc2ccc(Cl)cc2)O1)NCC1CC1	-3	·	·	·	·	·
COc1ccc(N2CC(C(=O)Nc3cc(C(F)(F)F)ccc3N3CCCC3)CC2=O)c(OC)c1 (stereo not given)	1	-1	20	19	-11	5
COc1ccc(OC)c(S(=O)(=O)N2CCC(C(=O)N3CCc4ccccc4C3)CC2)c1	·	-1	32	12	3	2
O=C(CSc1nccn1-c1ccccc1)NCc1ccc(F)cc1	0	0	2	0	-17	·
COc1ccccc1NS(=O)(=O)c1cccc(NC(=S)NCCN2CCOCC2)c1	1	-1	1	0	-7	·
COc1ccccc1CNC(=O)COC(=O)c1n[nH]c2ccccc12	·	1	6	12	-20	2
CCCS(=O)(=O)N1CCC(C(=O)N2CCN(C(=O)OCC)CC2)CC1	·	0	1	15*	-6	0
COc1ccc2nc(SC(C)C(=O)NCC(=O)Nc3ccc(F)c(F)c3F)[nH]c2c1 (stereo not given)	2	·	-9	14	-47	0
CC(=O)c1ccc(Oc2cc(C)nc(NCc3ccccc3)n2)cc1	·	-8	32	25*	-1	1
SMILES	TcdB GH inh	Mtb UGM inh	Yp Topo-I inh	Vc quorum ag-1	PrP 5UTR inh	Vc quorum ag-2
COC(=O)c1[nH]c2ccc(C)cc2c1NC(=O)Nc1ccc(OC)cc1	·	0	9	18*	-19	2
CO[C@H]1CN(C)C(=O)c2cc(NC(=O)C3CC3)ccc2OC[C@@H](C)N(CC2CCCC2)C[C@@H]1C	0	·	·	·	·	·
CCOC(=O)[C@@H]1[C@H]2COc3ccc(Br)cc3[C@H]2N2C(=O)N(c3ccc(F)cc3)C(=O)[C@]12C	1	0	1	i	-14	·
O=C(N[C@@H]1CC[C@H](CCNS(=O)(=O)c2ccccc2)O[C@H]1CO)c1cccc(F)c1	-1	·	·	·	·	·
CCNC(=O)OCc1cn(-c2ccccc2)nn1	1	-2	6	+	-17	i
O=C(CN1CCN(c2ccc(F)cc2)CC1)Nc1cc(C(F)(F)F)ccc1Cl	·	-3	-15	25*	-6	1
O=C(COC(=O)[C@H](Cc1c[nH]c2ccccc12)NC(=O)c1ccc(Cl)cc1)Nc1ccc2c(c1)OCO2	·	1	-10	2	-25	0
Cc1cc(C(=O)CSc2nnc(-c3ccco3)o2)c(C)n1CC1COc2ccccc2O1 (stereo not given)	·	·	20	18	-20	1
COc1ccc(OC)c(NC(=O)CSc2ccccc2)c1	·	-2	9	·	-5	·
Cn1c(C(=O)NC2CCCCC2)cc2c(=O)n(C)c3ccccc3c21	-1	1	-2	245*	-6	i
Cc1ccc(C)c(N2CCN(C(c3ccc(N(C)C)cc3)c3nnnn3C(C)(C)C)CC2)c1 (stereo not given)	·	0	2	38*	-10	0
CCc1nnc(NC(=O)C2CC(=O)N(c3ccc(C)cc3)C2)s1 (stereo not given)	·	1	7	12	6	0
Cc1nn(-c2ccccc2)c(C)c1NC(=O)COC(=O)c1cccc(OC(F)F)c1	1	-4	-4	26	-28	0
COc1ccc(OCc2nnc3n2N=C(c2ccc(OC)cc2)CS3)cc1	-4	-3	13	27	-4	3
Cc1cccc(N(CC(N)=O)C2SC(=O)N(c3ccccc3)C2=O)c1 (stereo not given)	·	0	-5	25*	-16	10
CCCNC(=O)N1CC2(CN(Cc3ccc(F)cc3)C2)c2c([nH]c3cc(OC)ccc23)[C@H]1CO	4	·	·	·	·	·
COc1ccc(C)c2sc(N3CCCC3)nc12	·	1	-9	28*	-12	1
CCc1ccc(NS(=O)(=O)c2cccs2)cc1	3	5	5	21*	-12	1
Cc1ccc(C2(C)NC(=O)N(CC(=O)NCCC3=CCCCC3)C2=O)cc1 (stereo not given)	·	1	10	228*	-11	0
CC(=O)c1c(C)[nH]c(C(=O)Nc2nc(-c3ccc(Cl)cc3)cs2)c1C	·	5	-12	2	-19	·
COc1ccc(Nc2c3c(nc4c(-c5ccccc5)c(C)nn24)CCC3)cc1	·	-2	-2	0	-4	·
